# Results taken from the supplement of paper PMC4166925.
# ± gives the standard deviation of the averaged measurements. The full ranking holds about 33,000 sequences; the median of “E-score (dimensionless, -0.5 to 0.5)” is about -0.046, and the highest 2% start at about 0.36. This is one part of a sample in which the highest values are shown more often than they occur.
# System: T1, SpTbr T-box DNA-binding domain (GST fusion)
# T1 sequence: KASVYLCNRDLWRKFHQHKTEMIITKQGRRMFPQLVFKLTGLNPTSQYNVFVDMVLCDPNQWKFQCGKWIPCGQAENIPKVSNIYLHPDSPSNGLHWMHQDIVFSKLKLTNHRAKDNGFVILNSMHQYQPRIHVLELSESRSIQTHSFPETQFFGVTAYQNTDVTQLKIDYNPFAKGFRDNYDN
# Experiment: PBM E-score of 8-mer (E-score (dimensionless, -0.5 to 0.5)); Tbr is Tbrain of the sea star Patiria miniata (Pm) or the sea urchin Strongylocentrotus purpuratus (Sp); higher = stronger binding preference
# Settings: the construct has about 5 more residues each side
# Procedure: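 Universal protein-binding microarray (Agilent AMADID 016060, 60-bp probes with a 35-bp variable region) incubated with 200 nM GST-fused Strongylocentrotus purpuratus Tbr T-box DNA-binding domain (residues 362-554) in PBS pH 7.5. Scored for every ungapped 8-mer (given with its reverse complement) as E-score (range -0.5 to 0.5; >0.45 counts as bound) and Z-score of median probe intensity. Two replicate arrays (datasets 1 and 2).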
# 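Also: protein at 200 nM in PBS on universal double-stranded arrays.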
row,Sequence,PBM E-score of 8-mer
1,TTGCTAAA,0.109 ± 0.08
2,ATGGTGTA,0.127 ± 0.015
3,ACACCACG,0.332 ± 0.018
4,TCTTGTCA,0.24 ± 0.014
5,CCACTTCC,0.072 ± 0.0026
6,ACCGAGGA,-0.0878 ± 0.039
7,CGAAAACC,-0.297 ± 0.0092
8,ACTCACAG,0.313 ± 0.011
9,TACCTCAA,-0.13 ± 0.045
10,CTTCGCGA,0.285 ± 0.032
11,GGTTATAC,0.0871 ± 0.041
12,AGGCGCGG,0.291 ± 0.017
13,CTGCTAAC,0.321 ± 0.029
14,GAGTGTGC,0.296 ± 0.015
15,ATACCTGC,-0.0105 ± 0.0085
16,AGTGTCAG,0.371 ± 0.0097
17,CGTTGTGA,0.162 ± 0.028
18,ATCACCGC,-0.0213 ± 0.03
19,GGTGACGA,0.418 ± 0.018
20,GCAACAAC,0.0625 ± 0.016
21,AGTGCGAC,0.341 ± 0.024
22,CCAAGAGG,0.12 ± 0.0026

row,Sequence,PBM E-score of 8-mer
1,AACACCAG,0.317 ± 0.028
2,GTGCGAGA,0.42 ± 0.0079
3,AGTAGGTA,-0.00286 ± 0.076
4,CTCACCTA,0.385 ± 0.014
5,AGTGGAGA,-0.0675 ± 0.13
6,CACCAATG,0.179 ± 0.0061
7,CCCGACAC,0.367 ± 0.017
8,AAGGTGGC,0.372 ± 0.0085
9,GCTGGGCC,-0.144 ± 0.0084
10,CTAGATAA,-0.00975 ± 0.025
11,GATGTGAC,0.273 ± 0.019
12,CACCTGTA,0.331 ± 0.036
13,CGCTCGAC,-0.0351 ± 0.11
14,ACACCCTA,0.371 ± 0.01
15,ACAAGAGG,-0.0502 ± 0.064
16,AAAGGTGG,0.0801 ± 0.026
17,AGTGGAGC,-0.0127 ± 0.11
18,CCACCTCC,0.324 ± 0.0077
19,ACGTGTTA,0.431 ± 0.015
20,AGATTCCG,-0.0246 ± 0.022
21,GAGTGACA,0.343 ± 0.033
22,AACACTTG,0.3953 ± 0.0019

row,Sequence,PBM E-score of 8-mer
1,CTGTGGTC,-0.0438 ± 0.0053
2,AGGTGGAA,0.0503 ± 0.028
3,CCTCCACG,0.0268 ± 0.029
4,GGGTGCTA,0.397 ± 0.0085
5,ACGCGTGC,0.149 ± 0.066
6,AGGGCTGG,-0.253 ± 0.011
7,GGGTGTAA,0.386 ± 0.0076
8,AACACCCA,0.293 ± 0.035
9,AACAATGA,0.0839 ± 0.096
10,CCCTTAGG,0.00499 ± 0.015
11,CCACTTCG,0.193 ± 0.017
12,AACACGTA,0.317 ± 0.018
13,TGAGAGAA,0.0644 ± 0.036
14,AGCAACCA,-0.0779 ± 0.012
15,ATAAGAGC,-0.19 ± 0.022
16,GCTGCCAA,0.0847 ± 0.029
17,CCCCAGCC,-0.0674 ± 0.013
18,ACGCCCAT,0.0516 ± 0.054
19,CCACCATC,0.0489 ± 0.024
20,AGTCGACA,0.179 ± 0.051
21,AGTGTGGC,0.33 ± 0.014
22,CTGTGATA,0.23 ± 0.055

row,Sequence,PBM E-score of 8-mer
1,GTTGTGAA,0.4 ± 0.015
2,ACGCACCG,0.0314 ± 0.086
3,CTTTGACA,0.174 ± 0.035
4,AAGCGTGT,0.288 ± 0.012
5,GTTCCTCA,-0.0698 ± 0.064
6,AATGGGAA,-0.188 ± 0.032
7,ACAAGGTC,0.202 ± 0.026
8,GCTTGACA,0.258 ± 0.034
9,CCTCTGCA,-0.1407 ± 0.00062
10,GTCGCCCA,0.198 ± 0.0069
11,CTGCGACA,0.198 ± 0.036
12,AATCGCAG,0.0391 ± 0.046
13,AACGCCTT,0.367 ± 0.041
14,ACACTCAC,0.366 ± 0.004
15,ATAAGTCA,-0.102 ± 0.017
16,CACAAGGC,-0.114 ± 0.035
17,ATAGCACA,0.156 ± 0.06
18,ACGGTGAT,0.115 ± 0.028
19,ATCCCAGA,-0.0492 ± 0.043
20,CAAGTGCG,0.395 ± 0.02
